In all, about 310,000 compounds went through this assay and about 14,000 (4.5%) showed an effect of 50% or more. The effect is printed as a negative number. Only a selection was taken, and strong results are over-represented in it overall.
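Further: peak tail current of the secondary pulse compared with the same well before compound.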

Chain of human ether-à-go-go-related gene (hERG) potassium channel (Q12809 whole entry, looked up): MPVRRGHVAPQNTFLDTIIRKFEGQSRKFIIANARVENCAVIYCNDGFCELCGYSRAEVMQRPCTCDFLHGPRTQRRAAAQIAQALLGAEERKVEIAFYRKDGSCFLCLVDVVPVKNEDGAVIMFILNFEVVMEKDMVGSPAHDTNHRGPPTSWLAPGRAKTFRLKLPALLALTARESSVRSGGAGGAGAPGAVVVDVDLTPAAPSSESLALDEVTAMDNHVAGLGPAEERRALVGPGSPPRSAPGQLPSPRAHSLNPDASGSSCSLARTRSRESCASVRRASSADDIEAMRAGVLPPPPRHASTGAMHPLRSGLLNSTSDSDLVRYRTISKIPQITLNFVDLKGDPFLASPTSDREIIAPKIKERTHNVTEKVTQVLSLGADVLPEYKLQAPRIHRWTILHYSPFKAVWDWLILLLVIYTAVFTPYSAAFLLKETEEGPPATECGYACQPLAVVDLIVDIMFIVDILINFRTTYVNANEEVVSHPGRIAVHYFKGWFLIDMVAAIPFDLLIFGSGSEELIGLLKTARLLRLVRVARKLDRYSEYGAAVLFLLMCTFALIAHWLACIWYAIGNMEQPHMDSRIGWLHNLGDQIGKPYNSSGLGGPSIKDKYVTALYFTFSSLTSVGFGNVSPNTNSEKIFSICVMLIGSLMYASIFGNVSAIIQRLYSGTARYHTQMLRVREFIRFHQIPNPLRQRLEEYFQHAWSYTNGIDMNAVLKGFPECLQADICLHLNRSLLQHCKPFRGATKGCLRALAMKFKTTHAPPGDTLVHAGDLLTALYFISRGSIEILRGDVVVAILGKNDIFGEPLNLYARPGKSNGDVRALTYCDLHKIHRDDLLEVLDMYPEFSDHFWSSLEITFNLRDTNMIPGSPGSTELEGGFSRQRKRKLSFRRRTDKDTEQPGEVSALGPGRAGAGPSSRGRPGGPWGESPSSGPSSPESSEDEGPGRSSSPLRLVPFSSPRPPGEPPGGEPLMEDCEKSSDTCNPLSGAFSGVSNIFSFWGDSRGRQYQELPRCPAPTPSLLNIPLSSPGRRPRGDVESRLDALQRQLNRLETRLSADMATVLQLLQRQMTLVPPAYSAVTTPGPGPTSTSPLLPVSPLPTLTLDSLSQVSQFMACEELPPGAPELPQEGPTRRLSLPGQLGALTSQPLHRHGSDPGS

This experiment has as its target human ether-à-go-go-related gene (hERG) potassium channel (human, UniProt Q12809). Put plainly: primary screen, population patch clamp on CHO cells stably expressing hERG; higher = less effect of the substance.
For the compound `O=C(CSc1nnc(COc2ccccc2)n1Cc1ccco1)c1ccc(F)cc1`, the “hERG current change (%, negative = inhibition) at 10uM” value is listed as -21.1%.
In the case of `Cc1c(C(=O)Nc2c(F)cccc2F)sc2ncn(CC(=O)N3CCCCC3)c(=O)c12`, the “hERG current change (%, negative = inhibition) at 10uM” value amounted to 3.98%.
For `NC(=O)C1CCN(C2=C(NS(=O)(=O)c3ccc(Cl)cc3)C(=O)c3ccccc3C2=O)CC1`, the “hERG current change (%, negative = inhibition) at 10uM” value is reported as -38.3%.
In the case of `COc1ccc(NS(=O)(=O)c2ccc(NC(=O)C3CC3)cc2)cc1`, the “hERG current change (%, negative = inhibition) at 10uM” value is 18.6%.
For the compound `O=C(O)CCC(=O)N1N=C(c2ccc(Br)cc2)CC1c1ccc(Br)cc1` (stereo not shown), the “hERG current change (%, negative = inhibition) at 10uM” value was found to be 20.6%.
Turning to `COC(=O)c1cc(C(=O)N2CCN(c3ccccc3OC)CC2)cc([N+](=O)[O-])c1`, the “hERG current change (%, negative = inhibition) at 10uM” value is -34.7%.
For `COC(=O)c1ccccc1OCCN1CCCCCC1.O=C(O)C(=O)O`, the “hERG current change (%, negative = inhibition) at 10uM” value came out at -46.2%.
Consider `COCCn1c(Cc2ccccc2)nnc1SCC(=O)Nc1ccccc1`, for which the “hERG current change (%, negative = inhibition) at 10uM” value was found to be 5.83%.
`COCCN1CCN(C(=O)c2cc(COc3ccc(F)cc3Cl)on2)CC1`: the “hERG current change (%, negative = inhibition) at 10uM” value was -3.91%.
As to `CC(C)C(NC(=O)OCc1ccccc1)C(=O)OCC(=O)N1C(C)CCCC1C` (stereo not shown), the “hERG current change (%, negative = inhibition) at 10uM” value amounted to 4.95%.
On to `COc1ccc(S(=O)(=O)N2CCCCCC2)cc1C(=O)NCCc1ccc(F)cc1`, for which the “hERG current change (%, negative = inhibition) at 10uM” value is -31.4%.
As to `COc1ccccc1N1CCN(C(=O)c2sc3ncn(CC(=O)N4CCC(C)CC4)c(=O)c3c2C)CC1`, the “hERG current change (%, negative = inhibition) at 10uM” value is given as -29.3%.
`Cc1cnc(C(=O)Nc2ccc(N3CCN(C(=O)OC(C)(C)C)CC3)cc2)cn1`: the “hERG current change (%, negative = inhibition) at 10uM” value is recorded as 14.1%.
Under `CCC(C)(C)n1nnnc1C(c1ccc2ncccc2c1)N1CCN(Cc2ccc3c(c2)OCO3)CC1` (stereo not shown) stands -69.7%; under `COc1ccc(-c2ncc3ccccn23)cc1`, -5.24%; under `O=C(c1cc(COc2ccc(F)cc2Cl)on1)N(Cc1ccncc1)CC1CCCO1` (stereo not shown), -60.7%.
As for `COc1cc2cc(C(C)(C)O)oc(=O)c2cc1OC`, the “hERG current change (%, negative = inhibition) at 10uM” value came out at 13%.
Consider `O=C(Nc1ccccn1)N1CCOCC1`, for which the “hERG current change (%, negative = inhibition) at 10uM” value is reported as 15.1%.
On to `CN1CCN(c2ccc(NC(=O)c3ccc(-c4ccc(Cl)cc4)o3)cc2)CC1`, for which the “hERG current change (%, negative = inhibition) at 10uM” value stood at 11.5%.
Take `COc1ccccc1N1CCN(C2CCN(C(=O)c3cccs3)CC2)CC1`: the “hERG current change (%, negative = inhibition) at 10uM” value is listed as -38.2%.
`Fc1ccc(-c2nnc(SCc3cccnc3)o2)cc1`: the “hERG current change (%, negative = inhibition) at 10uM” value was -3.91%.
With `Cc1ccc(-c2noc(-c3ccccc3C(=O)N3CCCC3)n2)cc1`, the “hERG current change (%, negative = inhibition) at 10uM” value was -32.3%.
On to `Cc1cc(Br)ccc1OCCCCN1CCCCC1.O=C(O)C(=O)O`, for which the “hERG current change (%, negative = inhibition) at 10uM” value was -78.9%.
Under `CCc1ccc(C(=O)COC(=O)C2CCN(c3ccc(C(F)(F)F)cn3)CC2)cc1` stands -18%.
In the case of `Cc1oncc1C(=O)Nc1cccc(C#N)c1` it was 4.43%.
`O=C(Nc1ccc(S(=O)(=O)N2CCCCC2)cc1)c1ccccc1Cl`: the “hERG current change (%, negative = inhibition) at 10uM” value is -73.1%.
In the case of `CCCSc1cc(N2CCCC2)nc(-c2ccccc2)n1` it was 15.5%; in that of `COc1ccc(OC)c(C(O)c2coc3ccc(O)c(CN(C)C)c23)c1` (stereo not shown), -17%.
In the case of `O=C(NCCc1ccccc1)C(=O)Nc1ccc([N+](=O)[O-])cc1` it was -2.37%; in that of `Cc1ccccc1C(=O)N=c1sccn1C`, 24.7%; in that of `COc1ccc(C(=O)c2nc3ccccc3n2C(C)C)cc1OC`, -16.5%.
With `COCc1c(C(=O)N2CCN(c3ncccn3)CC2)oc2ccccc12`, the “hERG current change (%, negative = inhibition) at 10uM” value worked out at -7.68%.
In the case of `Fc1cnc(N2CCOCC2)nc1N1CCc2ccccc21` it was -19.5%; in that of `Cc1cccc(NC(=S)NC2CC3CCCC(C2)N3Cc2ccco2)c1` (stereo not shown), -21.7%.
As for `COc1ccc(CCNC(=O)CSc2nc(=O)n3cccc(C)c3n2)cc1OC`, the “hERG current change (%, negative = inhibition) at 10uM” value is listed as 15.8%.
In the case of `OCC1(Cc2ccccc2)CCN(Cc2cnc(-c3cccc4ccccc34)nc2)CC1` it was 10.8%; in that of `Cc1cc(=O)n(Cc2ccccc2)c2ccccc12`, 4.79%.
Regarding `COCCCn1c(C(=O)Nc2ccc3c(c2)OCO3)cc2c(=O)n3ccccc3nc21`, the “hERG current change (%, negative = inhibition) at 10uM” value is 8.51%.
For the compound `Cc1ccn2c(=O)nc(SCC(=O)N3CCC(Cc4ccccc4)CC3)nc2c1`, the “hERG current change (%, negative = inhibition) at 10uM” value is recorded as -55.6%.
Under `CCCCn1c2ccc(C)cc2c2nnc(SCCN3CCCCC3)nc21` stands -74.3%; under `CCCCN(CC)CCNC(=O)c1cn(-c2ccc(Cl)cc2)c(=O)c2ccccc12`, -77.7%; under `Cc1c(C(=O)N(C)C)sc2nc(-c3ccccn3)[nH]c(=O)c12`, -2.71%.
With `CC(C)c1ccc(-c2csc3ncnc(N4CCN(C)CC4)c23)cc1`, the “hERG current change (%, negative = inhibition) at 10uM” value is given as -21.6%.
On to `O=[N+]([O-])c1cccc(S(=O)(=O)N2CCN(c3ccccn3)CC2)c1`, for which the “hERG current change (%, negative = inhibition) at 10uM” value is given as 4.57%.
In the case of `CCOc1ccccc1C1CC(c2ccc(Br)cc2)Nc2nc(N)nn21` (stereo not shown), the “hERG current change (%, negative = inhibition) at 10uM” value is reported as -55.1%.
For the compound `CCOc1ccc(CCNC(=O)C2CCCN(S(=O)(=O)N3CCOCC3)C2)cc1OCC` (stereo not shown), the “hERG current change (%, negative = inhibition) at 10uM” value is listed as 0.332%.
On to `COC(=O)c1ccccc1NC(=O)N1CSC[C@H]1C(=O)OC`, for which the “hERG current change (%, negative = inhibition) at 10uM” value is on record as 15.8%.
For the compound `CCc1ccc2c(CC(=O)Nc3cccc(S(=O)(=O)N4CCOCC4)c3)coc2c1`, the “hERG current change (%, negative = inhibition) at 10uM” value is reported as -0.796%.
Regarding `COc1ccccc1CN(C)C(=O)c1ccccc1Sc1ccccc1C#N`, the “hERG current change (%, negative = inhibition) at 10uM” value was -25%.
Regarding `CCOc1ccc(-c2nc(C#N)c(N3CCN(CC)CC3)o2)cc1`, the “hERG current change (%, negative = inhibition) at 10uM” value was -47.3%.
Turning to `CC(C)CCNC(=O)C(c1ccncc1)N(CC1CCCO1)C(=O)Cn1nnc(-c2ccc(F)cc2)n1` (stereo not shown), the “hERG current change (%, negative = inhibition) at 10uM” value was -64.8%.
In the case of `CCOC(=O)c1c(C)[nH]c(C)c1S(=O)(=O)NCC1CCN(Cc2cccc(Cl)c2)CC1`, the “hERG current change (%, negative = inhibition) at 10uM” value worked out at -20.5%.
Take `CCN(CC)C(=O)c1cnn(-c2ccccc2)c1NC(=O)c1ccco1`: the “hERG current change (%, negative = inhibition) at 10uM” value was -12.8%.
In the case of `N=c1oc2ccc(Br)cc2cc1C(=O)NCc1ccc(F)cc1`, the “hERG current change (%, negative = inhibition) at 10uM” value was 5.37%.
`CC(C)Oc1ccc(C(CC(=O)NCCCN(C)C)c2ccc(F)cc2)cc1` (stereo not shown): the “hERG current change (%, negative = inhibition) at 10uM” value was -57.1%.
